Drawing on the supplement of paper PMC3842684, this text covers relative % inhibition for 39 molecules.

In this assay the test system is P. falciparum NF54-pfs16-GFP early (I-III) stage gametocytes. Put plainly: relative % inhibition of viable gametocyte number; higher = more gametocytocidal. Conditions: 0.5 µM; stage: early (I-III) gametocyte; incubation 72 h. The procedure, abridged: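 Compound was tested in duplicate at 5 or 0.5 µM on magnet-isolated NF54 pfs16-GFP gametocytes, taken either early (I/IIa, day 2) or late (day 8) and plated at 10% parasitaemia, 0.1% haematocrit. Incubation ran 72 h at 37°C, 5% CO2, 5% O2, followed by overnight MitoTracker Red staining and confocal imaging. Relative inhibition, based on counts of elongated GFP objects with above-cut-off MitoTracker signal, was normalised to in-plate vehicle and positive-control wells.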
For `CCN1CCN(c2cc(C)c3cc(NC(=O)c4ccc(OC)c(OC)c4)ccc3n2)CC1`, the relative % inhibition was found to be 11.4%.

With `CN1CCN(c2ncnc3c2[nH]c2ccc(Cl)cc23)CC1`, the relative % inhibition turned out to be 9.76%.

On to `CCOc1ccc(-c2nc(NC(=O)c3cccc(S(C)(=O)=O)c3)sc2C)cc1`, for which the relative % inhibition worked out at 17.8%.

As for `CCOc1ccc(-c2nonc2NC(=O)c2cccc(C)c2)cc1OCC`, the relative % inhibition came out at 31.4%.

In the case of `CCOC(=O)C1=C(C)N=c2sc(=Cc3ccccc3O)c(=O)n2C1c1ccc(OC)c2ccccc12` (centres undefined), the relative % inhibition is -2.21%.

For `CCCOCc1cc(CN2CCN(c3cccc(Cl)c3)CC2)c(O)c2ncccc12`, the relative % inhibition amounted to 14%.

As to `COc1ccc(-n2ccnc2SCC(=O)Nc2cc(C)ccc2C)c(OC)c1`, the relative % inhibition amounted to 3.61%.

Take `CCN(CC)c1cc(C)c2cc(NC(=O)c3cccc(OC)c3)ccc2n1`: the relative % inhibition is 15.1%.

Take `COc1ccc2nc(C)cc(Nc3cccc(O)c3)c2c1`: the relative % inhibition came to 2.97%.

Turning to `Oc1ccc(Cl)cc1CNc1nc2ccccc2[nH]1`, the relative % inhibition is 16.5%.

As for `O=C(NNc1cc(N2CCCC2)nc(N2CCCC2)n1)c1ccccc1`, the relative % inhibition is -9.28%.

Consider `O=C(Nc1nc(-c2ccccn2)cs1)c1ccccc1Br`, for which the relative % inhibition came to 10.8%.

Regarding `Cc1[nH]c(-c2ccc(F)cc2)cc1C(=O)NC1CCN(Cc2ccccc2)CC1`, the relative % inhibition came to 14.7%.

Take `CCCN(CCC)CC(O)COc1ccccc1C(=O)Nc1ccccc1` (centres undefined): the relative % inhibition stood at 22.5%.

`O=C(Nc1ccc(-c2nc3cc4ccccc4cc3[nH]2)cc1)c1cccc(Br)c1`: the relative % inhibition was determined as 23.2%.

For the molecule `Brc1ccc(Nc2nc3ccccc3nc2Nc2ccc(Br)cc2)cc1`, the relative % inhibition came out at 38.5%.

For `COCCN(C(=O)Cc1cccs1)C(C(=O)NCc1ccc(OC)cc1)c1ccc(C(C)C)cc1` (centres undefined), the relative % inhibition came to 25.1%.

Consider `COc1ccc(C2c3ccc4ccccc4c3Oc3ncn(CCCN(C)C)c(=N)c32)cc1` (centres undefined), for which the relative % inhibition was determined as 76.2%.

On to `CCN(CC)CCNc1ncnc2c1[nH]c1ccc(Br)cc12`, for which the relative % inhibition is -15.3%.

As to `O=C(CCl)NCCOc1ccc(Cl)cc1Cl`, the relative % inhibition came to 24%.

As to `COc1cc(-c2nc(-c3ccccc3)c(-c3ccccc3)[nH]2)cc(OC)c1O`, the relative % inhibition was found to be 15.2%.

As for `OC(Cn1nnc2ccccc21)Cn1c2ccc(Br)cc2c2cc(Br)ccc21` (centres undefined), the relative % inhibition is 5.28%.

As to `CCc1c(C)c(=N)c2ccccc2n1C`, the relative % inhibition is -1.08%.

With `O=C(Nc1cccc(-c2nc3ccccc3[nH]2)c1)c1cccc(NC(=O)c2ccco2)c1`, the relative % inhibition was determined as 12.9%.

For `COc1cccc(O)c1CN1CCC2(CCCN(Cc3ccc(F)cc3)C2)C1` (centres undefined), the relative % inhibition was 11.3%.

As for `O=C1CC(O)(C(F)(F)C(F)(F)F)Oc2ccccc21` (centres undefined), the relative % inhibition was determined as 0.889%.

As for `OCCNc1nc(Nc2ccc(Cl)c(Cl)c2)nc2ccccc12`, the relative % inhibition was -6.33%.

Take `CCOc1cc(Br)c(C(C)NC(=O)c2cccc(OC)c2)cc1OCC` (centres undefined): the relative % inhibition amounted to 9.37%.

With `COc1cccc(NC(=O)[C@H](C(C)C)n2c(=O)[nH]c3ccccc3c2=O)c1`, the relative % inhibition came out at 70.7%.

As to `Oc1ccccc1CN1CCN(C(c2ccccc2)c2ccccc2)CC1`, the relative % inhibition worked out at 13.3%.

For the molecule `COc1cc2c3cc1Oc1c(OC)c(OC)cc4c1C(Cc1ccc(O)c(c1)Oc1ccc(cc1)CC3N(C)CC2)N(C)CC4` (centres undefined), the relative % inhibition was determined as 1.03%.

In the case of `COc1ccc(C(=O)C2CC2c2ccc(Cl)cc2)cc1` (centres undefined), the relative % inhibition was 8.75%.

On to `CC(C)CNC(=O)c1c(N)n(CCc2ccccc2F)c2nc3ccccc3nc12`, for which the relative % inhibition is -1.27%.

For `O=C(Nc1cccc(C(F)(F)F)c1)c1cc(Cl)ccc1O`, the relative % inhibition was -0.916%.

As to `CCOc1ccc(C2N(C)c3ccccc3N2C)cc1`, the relative % inhibition was 5%.

For `COc1ccc(-c2cc(=O)oc3c4c(ccc23)OCN(Cc2ccc(F)cc2)C4)cc1`, the relative % inhibition was -4.17%.

As to `OC(CNC1CCCC1)Cn1c2ccccc2c2ccccc21` (centres undefined), the relative % inhibition was found to be 15.6%.

As for `O=C(NCC1Cc2cccc(-c3ccncc3)c2O1)c1csc2c1CCCC2` (centres undefined), the relative % inhibition was -5.92%.

As for `CCOc1cc2c(cc1OCC)C(c1cc(C)c(O)c(C)c1)NCC2` (centres undefined), the relative % inhibition was 18.2%.
